# CYP2C19 inhib = human CYP2C19 inhibition | 96,000 tested, 21% active | CYP2C19 Supersomes, luciferin-H EGE luminescence, 30 min | inhibition, % at 5 µM | AID 778;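 active means CYP2C19 inhibition above a set limit at 5 µM in the primary screen, cut at about 50% in these data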;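 further: plate controls were negative control wells for no effect and 2.5 mM tranylcypromine positive control for full effect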
# Target sequence (P33261 whole entry, looked up): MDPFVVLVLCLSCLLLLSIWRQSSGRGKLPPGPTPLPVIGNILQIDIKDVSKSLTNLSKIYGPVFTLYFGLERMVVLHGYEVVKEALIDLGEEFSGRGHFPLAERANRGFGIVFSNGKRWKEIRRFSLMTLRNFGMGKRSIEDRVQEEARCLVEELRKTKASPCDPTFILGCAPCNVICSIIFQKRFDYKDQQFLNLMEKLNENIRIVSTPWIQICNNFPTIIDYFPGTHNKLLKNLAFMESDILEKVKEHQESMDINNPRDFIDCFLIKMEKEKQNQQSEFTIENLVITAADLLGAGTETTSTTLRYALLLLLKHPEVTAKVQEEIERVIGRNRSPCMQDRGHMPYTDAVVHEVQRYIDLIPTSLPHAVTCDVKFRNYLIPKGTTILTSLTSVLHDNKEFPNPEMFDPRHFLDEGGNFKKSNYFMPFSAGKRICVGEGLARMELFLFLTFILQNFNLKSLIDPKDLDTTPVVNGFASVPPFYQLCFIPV
# CYP2C9 inh = inhibitors of human CYP2C9; AID 777; CYP2C9 Supersomes, luciferin-H conversion, luminescence; 96,000 tested, 20% active; P11712; inhibition, % at 5 µM;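 active means blocking of liver enzyme CYP2C9 beyond about 50% at 5 µM, limit read from the data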
# PostGolgi yeast = growth inhibition of a yeast mutant, post-Golgi transport screen | inhibition, % at 10 µM | 98,000 tested, 0.9% active | post-Golgi transport phenotypic cell assay | AID 739;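 further: yeast cells grown in 1536-well plates; yeast grown about 18 h at 30C before absorbance read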
# CYP2C19 activ = activators of human cytochrome P450 2C19; activation factor at 5 µM; AID 1025; recombinant CYP2C19, luciferin-H EGE luminescence; hits give high values; 0 = fully inhibited enzyme, 1 = untreated enzyme; P33261; 96,000 tested, under 10 active;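 active means activation factor of at least 2 at 5 µM in the primary screen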;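 further: 0 = wells with 2.5 mM tranylcypromine and 1 = vehicle-only wells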
# CYP2C9 activ = activators of human CYP2C9 | recombinant CYP2C9, luciferin-H conversion, luminescence; hits give high values; factor 1 = untreated enzyme, 0 = blocked | activation factor at 5 µM | 96,000 tested, 1.4% active | AID 1024;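 active means activation factor of 2 or more for CYP2C9 at a 5 µM dose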;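 further: 0 = sulfaphenazole-blocked wells and 1 = vehicle-only wells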
# PostGolgi ctrl = growth of the yeast control strain, post-Golgi counter-screen; efflux-deficient yeast background strain, growth absorbance A615, 16 h; inhibition, % at 10 µM; 98,000 tested, 5% active
# * = called active by the depositor; x = no result given. This is a sample that favours compounds with a hit; in the whole collection about 32% have one here. Unless noted, no stated cut-off is given here; in the data, active means inhibition above about 30%; inactive means the rest.
SMILES,CYP2C19 inhib,CYP2C9 inh,PostGolgi yeast,CYP2C19 activ,CYP2C9 activ,PostGolgi ctrl
CCCCn1c(-c2cccs2)nc2nc3ccccc3nc21,28,44,-12,0.7,0.6,31*
O=C(CSc1nnc(-c2ccncc2)n1Cc1ccco1)c1ccc(Cl)cc1,95*,92*,16,0.1,0.1,2
COCCNC(=O)c1ccc2c(c1)nc(C)n2-c1cc(OC)c(OC)c(OC)c1,-8,-17,3,1.1,1.2,-2
CN(C)c1cccc(-c2nnc(SCCCC#N)o2)c1,13,-9,-3,0.9,1.1,21
Cc1ccc(C)c(-c2csc(N)c2C(=O)OC(C)C)c1,69*,67*,26,0.3,0.3,26
CCOC(=O)C1CCCN(CC(=O)Nc2c(C(=O)OC)[nH]c3ccccc23)C1 (stereo not drawn),27,12,-9,0.7,0.9,20
CN1CCN(CCCNC(=O)c2cc3c(-c4ccc(Cl)cc4)nn(C)c3s2)CC1,-2,13,4,1,0.9,-1
C/C(=C(\C#N)C(=O)NCc1ccccc1)N(C)C,12,10,-6,0.9,0.9,8
CC(=O)c1c(COC(=O)c2cccnc2)nc2ccccc2[n+]1[O-],48,5,-2,0.5,0.9,11
CC(C)Cn1c(-c2nn(C)cc2Cl)n[nH]c1=S,57*,0,11,0.4,1,9
COc1ccc(S(=O)(=O)N2CCN(C(=O)NCc3ccccc3)CC2)cc1,-3,-6,-9,1,1.1,9
CCOc1cc(Br)c(C(=O)O)cc1OC,-14,-6,-7,1.1,1.1,7
O=C1CC(N2CCC(c3nc4ccccc4s3)CC2)C(=O)N1 (stereo not drawn),-14,-16,-1,1.1,1.2,9
COc1cccc(C(=O)Nc2ncc3c(n2)CC(c2ccc(OC)cc2OC)CC3=O)c1 (stereo not drawn),80*,89*,-6,0.2,0.1,-3
CCn1c2ccccc2c2cc(NC(=O)CSc3nnc(-c4ccccc4OC)n3N)ccc21,94*,58*,1,0.1,0.4,6
Cc1[nH]nc(N=CC2=C(O)CC(c3ccco3)CC2=O)c1-c1ccccc1 (stereo not drawn),28,61*,4,0.7,0.4,45*
N#CCCN(Cc1cccnc1)C(=O)Nc1cccc(Cl)c1,94*,42,0,0.1,0.6,24
C(=N\n1cnnc1)/c1ccc(OC2CSC2)cc1,93*,85*,1,0.1,0.1,23
COc1ccc(C(=O)Nc2ccc(F)cc2F)cc1OC,-1,-25,-1,1,1.3,9
COc1cccc(OCCc2c(C)n[nH]c2C)c1,19,-3,21,0.8,1,0
CCN(c1ccccc1)S(=O)(=O)c1ccc(F)cc1,42,25,-3,0.6,0.8,-10
Cc1ccc(-c2nc(C#N)c(N3CCCCC3)o2)cc1,7,9,-1,0.9,0.9,10
O=C1CC(C2CCCO2)C(=O)N1Cc1ccccc1 (stereo not drawn),47,3,-8,0.5,1,-4
CCSc1nnc(NC(=O)C2C3C=CC(C3)C2C(=O)O)s1 (stereo not drawn),23,24,17,0.8,0.8,3
CCOC(=O)c1sc(C)c(C(=O)NCCCN2CCOCC2)c1N,4,15,-7,1,0.9,5
SMILES,CYP2C19 inhib,CYP2C9 inh,PostGolgi yeast,CYP2C19 activ,CYP2C9 activ,PostGolgi ctrl
Cc1ccc(C)c(OCC(=O)NCCN(C)C)c1,-2,-5,3,1,1.1,9
CCOC(=O)CSc1nnc(CNC(=O)Cc2ccccc2)n1C,-12,-12,-2,1.1,1.1,-5
COc1cc(NC(=O)C2CC(c3cccc(OC)c3OC)=NO2)cc(OC)c1OC (stereo not drawn),61*,-37,-3,0.4,1.4,7
O=C(c1cccc(F)c1)N1CCc2ccccc21,26,20,-1,0.7,0.8,-5
CC(C)C(=O)Nc1ccc(NC(=O)c2cccnc2)cn1,18,-23,-2,0.8,1.2,-2
COc1ccccc1N=C(C)C1=C(O)CSC1=O,64*,38,0,0.4,0.6,3
Cn1nc(-c2ccccc2)c(-c2nc(-c3cccc(Cl)c3)no2)c1Cl,20,60*,-1,0.8,0.4,7
CCCn1nnnc1-c1cccc(Cl)c1,39,10,10,0.6,0.9,-1
O=C(c1ccco1)N1CCC(n2nnc3ccccc32)CC1,-4,35,16,1,0.6,7
Cc1csc(SCc2nnc(-c3ccc(Cl)cc3)o2)n1,62*,24,16,0.4,0.8,3
COC(=O)NC1CSCC1OC(=O)CN1C(=O)c2ccccc2C1=O (stereo not drawn),32,0,2,0.7,1,40*
CCOC(=O)N1CCC(N2Cc3cccc(C(=O)NCC4CCN(CC(C)C)C4)c3C2=O)CC1 (stereo not drawn),86*,96*,5,0.1,0,12
COC(=O)c1ccccc1OC(=O)c1ccc(Br)o1,76*,16,2,0.2,0.8,15
CCC(C)C(=O)N1CCc2cc(-c3csc(N)n3)ccc21 (stereo not drawn),78*,70*,0,0.2,0.3,3
O=S1(=O)Nc2c(ccc3cccnc23)-c2ccccc21,4,65*,85*,1,0.4,72*
CC1(C)CNC(=O)c2sc(N3CCCCC3)nc2C1,6,-1,2,0.9,1,6
COC(=O)c1cc(OC)c(OC)cc1NC(=O)c1c(-c2ccccc2)noc1C,56*,75*,-3,0.4,0.2,13
CCOc1ccc(S(=O)(=O)NCc2ccccn2)cc1,74*,-40,-11,0.3,1.4,30*
O=C(c1ccco1)N1CCN(C(c2ccccn2)c2nnnn2C2CCCC2)CC1 (stereo not drawn),x,x,-4,x,x,3
NC(=O)C1CCN(C(c2ccccc2Cl)c2nnnn2Cc2ccc3c(c2)OCO3)CC1 (stereo not drawn),81*,68*,-3,0.2,0.3,13
CCNC(=O)CN(c1ccc(Cl)cc1)S(=O)(=O)c1ccccc1,96*,63*,5,0,0.4,8
CCc1nnc(NC(=O)C2CCCN2C(=O)NC2CCCCC2)s1 (stereo not drawn),-2,6,4,1,0.9,-10
COc1cc(OC)c(C2CC(=O)N3CN(c4ccccc4C)CSC3=C2C#N)cc1OC (stereo not drawn),49,86*,19,0.5,0.1,8
COc1ccc(-n2nnnc2SCC(=O)NC(=O)Nc2ccc3c(c2)OCCO3)cc1,2,7,-13,1,0.9,21
CN(CCOc1ccccc1)S(=O)(=O)c1ccc2oc3ccccc3c2c1,52*,-62,-2,0.5,1.6,18

# Source: PubChem BioAssay (several laboratories)
